CHOP inhibitor – blocks CHOP induction under ER stress. CHO-K1 CHOP-promoter luciferase, tunicamycin-induced, 15-18 h. inhibition, % at 10 µM. actives 3.8% (n = 220,000);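 active means compounds that reduced the stress-induced luciferase reporter signal by more than about 70% of percent inhibition, limit read from the data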;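 further: 0% = tunicamycin plus vehicle and 100% = wells without tunicamycin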
L major viab – Leishmania major promastigote growth inhibition; Leishmania major promastigotes, resazurin fluorescence viability; inhibition, % at 10 µM; actives 9% (n = 200,000); in the data active means inhibition above about 50%;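 further: promastigotes grown with compound for 44 hours at 28 °C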
WT yeast gro inh – growth inhibition of WT yeast, mitochondrial fusion screen. AID 1362. mitochondrial fusion phenotypic screen, WT strain. inhibition, % at 10 µM. actives 2.1% (n = 190,000); in the data active means inhibition above about 58%; tested in S. cerevisiae
RAM inhibit – blocks the yeast RAM network. S. cerevisiae dse1pr::URA3 reporter, 5-FOA growth OD615, 2 d; analog-sensitive cbk1-as2 kinase mutant strain. inhibition, % at 50 µM. actives 1.8% (n = 190,000);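 active means inhibition above a set limit, 3 SD over mean compound inhibition, cut at about 8.4% in these data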;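 further: 0% = DMSO-only wells with no growth and 100% = 10 µM 1-NA-PP1 full growth; inhibition rescues growth on 5-FOA so higher OD means more RAM inhibition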
L major 1uM – inhibitors of Leishmania major promastigote growth, repeat at 1 uM; shares compounds with L major viab; L. major promastigote growth, resazurin fluorescence, 48 h; inhibition, % at 1 µM; actives 13% (n = 1,100);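 active means inhibition above about 50% in both repeat tests, limit read from the data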
CHOP confirm – confirmation of CHOP induction inhibitors; actives 45% (n = 2,100); CHO-CHOP promoter luciferase reporter, tunicamycin-induced, luminescence; AID 504437; inhibition, % at 10 µM; shares compounds with CHOP inhibitor;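 active means mean of three repeat readings of reporter signal inhibition above a set limit, cut at about 70% in these data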;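 further: 0% = tunicamycin plus vehicle and 100% = wells lacking tunicamycin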
An asterisk follows results filed as active; x = not tested or not shown. The list is not random: actives were taken first. Their share in the collection is about 13%.

SMILES | CHOP inhibitor | L major viab | WT yeast gro inh | RAM inhibit | CHOP confirm | others
COc1cc2c(cc1OC)C(C(=O)NCCC(C)C)C1CCCCN1C2=O (stereo not drawn) | -16.2 | -6.5 | -21.6 | -0.1 | x
COc1ccc(N2C(=O)NC(=O)/C(=C/c3ccc([N+](=O)[O-])s3)C2=O)cc1 | 3.3 | x | x | x | x
O=C1NC(=O)C2(C(=O)N1)C(c1ccc(F)cc1)NC(=S)NC2c1ccc(F)cc1 (stereo not drawn) | 22.5 | -7.7 | 15.5 | 1.4 | x
CC(C)[C@H]1C(=O)O[C@H](C(C)C)C(=O)N(C)[C@@H](C(C)C)C(=O)O[C@H](C(C)C)C(=O)N(C)[C@@H](C(C)C)C(=O)O[C@H](C(C)C)C(=O)N1C | 93.2* | 100.4* | 79.7 | 1.8 | x | L major 1uM=-7.3
CSc1ncc(CN2CCCC(C(=O)c3ccccc3SC)C2)cn1 (stereo not drawn) | -9.2 | x | x | x | x
CCOc1ccc(N=Cc2c(O)n(C(C)(C)C)c(=O)[nH]c2=O)cc1 | 98.6* | -1.7 | 14.1 | 2.6 | 127.1*
CP(=O)(Nc1ccccc1)C(Cl)(Cl)Cl (stereo not drawn) | -9.6 | -8.8 | 8.8 | -0.1 | x
Nc1cc(Cl)c2nonc2c1[N+](=O)[O-] | 107.6* | 98.3* | -4.1 | -0.1 | 120.9*
C=CCn1c(=O)c(C=Nc2c(OC)cccc2[N+](=O)[O-])c(O)n(CCCC)c1=O | 45.9 | -7.0 | -1.2 | 2.0 | x
O=C1NC(=S)NC(=O)C1=Cc1cccn1-c1ccc(O)cc1 | 107.1* | 100.0* | -11.8 | 7.7 | -267.0
CC(C)OCCCNC(=O)c1c(N)n(CC2CCCO2)c2nc3ccccc3nc12 (stereo not drawn) | x | 12.8 | 3.4 | -0.9 | x
COc1c(C)cc(C(=O)C2CCCN(Cc3cccc(C)n3)C2)cc1C (stereo not drawn) | 10.1 | 33.3 | 22.4 | 1.2 | x
COc1ccc(C(=O)C2CCCN(C3CSCCSC3)C2)cc1OC (stereo not drawn) | 20.8 | 18.3 | -0.3 | 0.1 | x
N=C1c2ccccc2CN1NC(=O)c1ccc(Br)cc1 | 12.8 | 6.2 | -0.6 | 0.8 | x
CCCC1(CCC)C(=O)NC(=Nc2ccccc2)NC1=O | 13.7 | -1.1 | 8.2 | 3.0 | x
COc1ccc(N2C(=O)/C(=C/c3cccs3)C(=O)NC2=S)cc1 | 104.2* | x | x | x | -140.6
NC(N)=N/N=C/c1cn(-c2ccccc2)nc1-c1cccs1 | 106.3* | 100.5* | 15.9 | -1.5 | 98.2*
CCOC(=O)c1c(-n2c(C)cc(C=C3C(=O)NC(=S)NC3=O)c2C)sc2c1CCCC2 | 106.7* | 100.2* | 77.6* | 11.0* | 140.3*
CCOC(=O)c1c(C)n(C(C)C)c2ccc(OC(=O)c3ccc(N4C(=O)CCC4=O)cc3)cc12 | 25.5 | 3.0 | 44.1 | 2.1 | x
O=C(NCC(c1cccnc1)N1CCN(c2ccc(F)cc2)CC1)Oc1ccccc1 (stereo not drawn) | 17.9 | 92.6* | 0.7 | -1.2 | x | L major 1uM=78.5*
O=P(Nc1ccccc1)(Nc1ccccc1)Oc1ccc(Cl)cc1 | -25.5 | 71.3* | 2.0 | 5.3 | x | L major 1uM=-5.2
O=c1c2ccccc2nc(N2CCCC2)n1-c1ccc(Cl)cc1 | 23.3 | 14.9 | 45.4 | 0.9 | x
Cc1ccc(NC(=O)CN2C(=O)CN=C(c3ccccc3)c3cc(Cl)ccc32)cc1 | 107.0* | 61.1* | 41.0 | 0.5 | 33.9 | L major 1uM=4.3
O=C1C2CCCN2C(c2cccnc2)N1c1ccc(Cl)c(Cl)c1 (stereo not drawn) | 4.6 | 95.5* | 5.3 | -0.1 | x | L major 1uM=7.8
C=CCN1C(=O)NC(=O)/C(=C\c2ccc(-c3ccccc3[N+](=O)[O-])o2)C1=O | 105.2* | -3.9 | -10.6 | -0.4 | -35.6
SMILES | CHOP inhibitor | L major viab | WT yeast gro inh | RAM inhibit | CHOP confirm | others
CCCNC(=O)c1c(N)n(CC2CCCO2)c2nc3ccccc3nc12 (stereo not drawn) | 47.6 | 30.2 | 9.7 | -1.4 | x
O=C(COc1ccccc1)Nc1ccc(Cl)cc1C(=O)c1ccccc1 | 96.4* | 39.3 | -24.1 | 5.7 | 5.2
Cc1ccc(NC(=O)c2cc(-c3ccccc3)n(CCCN3CCOCC3)c2C)cc1 | 11.9 | x | x | x | x
Cc1ccc(/C=C2\C(=O)NC(=S)N(c3ccc(F)cc3)C2=O)s1 | 102.7* | 100.4* | 24.8 | 4.0 | -158.4
CCN1C(=O)/C(=C/c2ccc(N(CC)CC)cc2OC)C(=O)NC1=S | 99.7* | 99.5* | 14.7 | 8.1 | -14.9
CC[n+]1c(/C=C/N(C)c2ccccc2)sc2ccc(Cl)cc21 | 28.9 | 100.5* | -2.1 | 0.9 | x | L major 1uM=99.9*
CC/C(=N\Nc1ccccc1)c1c(O)n(-c2ccccc2)c(=O)[nH]c1=O | -7.5 | x | x | x | x
CC(C)(C)C(=O)NC1CCSC1=O (stereo not drawn) | -15.2 | -0.9 | -11.2 | 1.6 | x
CNC(C(=O)c1ccccc1)C(OC)c1cccc([N+](=O)[O-])c1 (stereo not drawn) | 7.8 | x | x | x | x
CC(C)(C)NC(=S)N1CCn2cccc2C1c1cccnc1 (stereo not drawn) | 17.3 | -2.8 | -0.7 | 0.9 | x
CC(C)C[C@H]1C(=O)N2CCCC2[C@]2(O)O[C@](NC(=O)[C@@H]3C=C4c5cccc6[nH]cc(c56)CC4N(C)C3)(C(C)C)C(=O)N12 (stereo partly drawn) | 29.3 | 58.5* | 3.6 | 3.2 | x | L major 1uM=1.1
C=C1C(=O)O[C@@H]2C[C@@H](C)[C@@H]3C=CC(=O)[C@@]3(C)[C@@H](O)[C@H]12 | 107.4* | x | x | x | 119.0*
CC1=CC2/C=C(\C)CCC(O)C(O)/C=C/C(=O)C23C(=O)NC(CC(C)C)C3C1C (stereo not drawn) | 105.5* | 97.4* | -20.8 | 0.0 | 125.0* | L major 1uM=48.2
O=C(Nc1ccc(Cl)cc1)Nc1nccs1 | x | 2.6 | -15.1 | 0.3 | x
O=C1NC(=O)N(c2cccc(Cl)c2)C(=O)/C1=C\c1ccc(Sc2nc3ccccc3[nH]2)o1 | 4.3 | -0.5 | 16.4 | 2.7 | x
C(#CCN1CCOCC1)COC/C=C/c1ccccc1 | 11.6 | 0.8 | 6.1 | 2.1 | x
CCOC(=O)c1c(C)[nH]c(C(=O)C(Cc2ccccc2)N(C)C)c1C (stereo not drawn) | 5.5 | 98.9* | 10.2 | 0.9 | x | L major 1uM=-8.4
CCOC(=O)c1sc(N=Nc2c(O)[nH]c(=O)[nH]c2=O)c(C(=O)OCC)c1C | 105.0* | 59.0* | -253.1 | 1.5 | 106.0*
CCCCc1ccc2[nH]cc(CCN)c2c1 | 20.7 | 100.1* | -22.8 | 2.8 | x | L major 1uM=1.3
O=C1NC(=O)N(Cc2ccco2)C(=O)/C1=C/c1ccc(-c2cccc([N+](=O)[O-])c2)o1 | 97.7* | 98.8* | 13.3 | 4.6 | -104.4
C=CCn1c(O)c(C(CC)=Nc2ccc(N(CC)CC)cc2)c(=O)[nH]c1=O | 102.7* | 25.6 | -17.1 | 0.1 | 95.9*
CCOC(=O)c1ccc(N=C(C)c2c(O)[nH]c(=O)[nH]c2=O)cc1 | 24.4 | x | x | x | x
O=C(COC(=O)c1ccc(O)cc1)Nc1ccc(Cl)cc1C(=O)c1ccccc1 | 102.2* | 7.0 | 76.5* | 6.3 | 40.9
O=C1NC(=O)N(c2ccccc2)C(=O)/C1=C/c1ccc(Sc2ccccc2)o1 | 103.7* | -7.6 | -0.4 | 7.8 | -26.3
O=C1C2CCCN2C(c2ccncc2)N1c1ccc(Cl)c(Cl)c1 (stereo not drawn) | 36.3 | 0.1 | 2.9 | 1.2 | x
N#Cc1c(N2CCNCC2)nc(-c2ccco2)c2c1CCCC2 | 11.6 | x | x | x | x

Screens from PubChem.
